# Luc counter: Counterscreen for Luciferase (Kinase-Glo TM) Inhibition. Kinase-Glo luciferase, ATP luminescence, 8 min. Potency, µM (doses to about 38.3 µM), without a hit: top-dose activity change, negative = inhibition, usual class: inhibitors. AID 1379, 2008. Luciferin 4-monooxygenase (Photuris pensylvanica), Q27757. actives 0.28% (n = 200,000); further: on the % scale 0 is the no-effect control and ±100 the full control effect; nearly all actives have a fitted effect of over 60% in size
#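 Kinase-Glo luciferase light output from ATP and luciferin was measured with 10 uM ATP, within the enzyme's linear range. Buffer: 50 mM imidazole pH 7.2, 50 mM KCl, 7 mM MgCl2, 0.01% Tween 20, 0.05% BSA; luminescence read after 8 min at ambient temperature.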
# Rab9 promoter act: qHTS Assay for Rab9 Promoter Activators | Huh7 Rab9 promoter-luciferase reporter, luminescence, 24 h | Potency, µM (series often up to 9.22 µM), for the others: top-dose activation, negative = inhibition, hits mostly activators | actives 2.8% (n = 320,000); further: % of control where 0% means no effect; nearly all actives have a fitted effect of over 60% in size
#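 Rab9 promoter-driven luciferase in stably transfected Huh7 cells; 1500 cells/well rested 2 h, exposed to compound in DMSO for 24 h at 37 °C, 5% CO2. Luminescence read 10 min after adding luciferase reagent at ambient temperature.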
# ELG1 genotoxic: qHTS screen for small molecules that induce genotoxicity in human embryonic kidney (HEK293T) cells expressing luciferase-tagged ELG1; actives 1.3% (n = 330,000); Potency, µM (titrated, usually from 46 µM), inactives show at the highest dose activity change, positive = activation, hits mostly activators; HEK293T ELG1-luciferase reporter, luminescence, 16 h; further: % of control where 0% means no effect; nearly all actives have a fitted effect of over 60% in size
#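 ELG1-luciferase HEK293T cells, 2,000/well; compound pinned in; 16 hr, 37 °C, 5% CO2; ONE-Glo, 30 min RT; luminescence on CCD imager.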
# NPC1 promoter act: qHTS Assay for NPC1 Promoter Activators; AID 485313, 2010; Huh7 NPC1 promoter luciferase reporter, 24 h; actives 2.4% (n = 320,000); Potency, µM (top dose mostly 9.22 µM), inactives show at the highest dose activation, hits mostly activators; further: % of control where 0% means no effect; nearly all actives have a fitted effect of over 60% in size
#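 Luciferase expression driven by the NPC1 promoter was measured in stably transfected Huh7 cells after a 24 h compound incubation, using a luciferase reagent and a luminescence read.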
# SMN2 splice enh: qHTS Assay for Enhancers of SMN2 Splice Variant Expression; actives 2.8% (n = 210,000); HEK293 SMN2-luciferase splicing reporter, luminescence, 30-36 h; Potency, µM (highest dose often 46.1 µM), inactives show top-dose activity change, positive = activation, hits mostly activators; further: % of control where 0% means no effect; nearly all actives have a fitted effect of over 55% in size
#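 HEK293 cells carry an SMN2 […]–luciferase reporter in which exon 7 inclusion puts luciferase in frame. Cells were plated 10-12 h before compound addition, then incubated 30-36 h at 37C. ONE-Glo luminescence was read; sodium butyrate at 4.5 mM final served as control.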
# FLuc counter: qHTS profiling assay for firefly luciferase inhibitor/activator using purifed enzyme and Km concentrations of substrates (counterscreen for miR-21 project); Luciferin 4-monooxygenase (Photinus pyralis), P08659; actives 6.9% (n = 360,000); purified FLuc, Km substrates, luminescence inhibition; Potency, µM (top dose mostly 57.5 µM), inactives show at the top dose activity change, negative = inhibition, usual class: inhibitors;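 further: plate controls were vehicle for no effect and reference inhibitor for full effect; nearly all actives have a fitted effect of over 55% in size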
# Target sequence (P08659 whole entry, looked up): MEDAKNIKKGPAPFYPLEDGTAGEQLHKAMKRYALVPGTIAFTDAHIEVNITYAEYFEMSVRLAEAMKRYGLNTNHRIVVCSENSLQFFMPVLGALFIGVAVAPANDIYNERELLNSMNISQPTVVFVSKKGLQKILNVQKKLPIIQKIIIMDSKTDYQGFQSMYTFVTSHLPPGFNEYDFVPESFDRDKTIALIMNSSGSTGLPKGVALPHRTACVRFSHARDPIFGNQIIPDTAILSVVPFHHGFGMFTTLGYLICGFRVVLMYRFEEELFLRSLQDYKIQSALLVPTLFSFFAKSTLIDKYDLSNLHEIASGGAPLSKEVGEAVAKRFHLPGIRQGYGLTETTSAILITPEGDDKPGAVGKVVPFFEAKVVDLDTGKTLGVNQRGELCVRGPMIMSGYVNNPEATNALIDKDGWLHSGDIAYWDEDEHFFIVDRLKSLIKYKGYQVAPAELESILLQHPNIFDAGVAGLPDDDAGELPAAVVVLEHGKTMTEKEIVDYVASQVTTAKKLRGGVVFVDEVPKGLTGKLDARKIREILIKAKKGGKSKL
#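 Purified P. pyralis luciferase, 10 nM final, with Km-level 10 uM D-luciferin and 10 uM ATP in 50 mM Tris acetate pH 7.5, 10 mM Mg acetate, 0.01% Tween-20, 0.05% BSA; 6-point qHTS titration about 60 µM downward; luminescence read.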
# An asterisk follows results filed as active; ? = inconclusive; . = not tested or not shown; [ ] = another dose, or the depositor's remark. Rows were chosen to be rich in hits. Some 7.4% of all compounds tested hit in one or more screens of this group. The call rests on the fitted dose curve; in most records, active means well fitted curve in the direction sought with a large enough effect; inconclusive means small, poorly fitted or top-dose-only effect, or another doubt; inactive means no such curve, though single readings can be large; an effect the other way counts as inactive or inconclusive. Potency means the concentration at half of the fitted maximal effect.
SMILES,Luc counter,Rab9 promoter act,ELG1 genotoxic,NPC1 promoter act,SMN2 splice enh,FLuc counter
COC(=O)CCC(=O)OC1(C)C(=O)C=C2C=C(CCCNC(=O)OC(C)(C)C)OC=C2C1=O (stereo not given),0%,.,.,.,4%,.
COc1cccc(NC(=O)Nc2ccc3c(c2)nnn3C)c1,2%,?,10%,?,18µM*,6.7µM*
CCCc1ccc(OCc2ccc(C(=O)OC)o2)c(OC)c1,-3%,1.8µM*,10µM*,1.4µM*,?,15µM*
COc1ccc(C2C(=O)N(C3CCC(C)CC3)CC(=O)N2Cc2ccc(C)cc2)cc1OC (stereo not given),.,.,.,.,.,-7%
CC(=O)Oc1ccc2c(=O)oc(-c3ccccc3)nc2c1,.,0%,1%,1%,.,7.6µM*
Cc1ccc(SCCN2CCC(C(C)(C)C)CCC2=O)cc1 (stereo not given),.,22%,11%,20%,.,?
O=C(CCS(=O)(=O)c1cc(Br)cc2c1N(C(=O)C1CC1)CC2)NCc1ccccc1Cl,.,.,.,.,-8%,-3%
O=C(N/N=C/c1ccc2c(c1)OCO2)c1cc(-c2ccccc2)nc2ccccc12,-5%,-3%,0%,1%,-11%[1.84 µM],11µM*
CCOC(=O)c1cccc(Nc2nc(C)cc(C)n2)c1,1%,4.5µM*,13%,?,?,?
Cc1c(O)ccc(/C(Cc2ccc3ccccc3n2)=N\N)c1O,.,17%,10%,19%,.,15µM*
COc1cc(C(=O)O/N=C(\N)c2cccc([N+](=O)[O-])c2)cc(OC)c1OC,.,8%,7%,-3%,.,-2%
CCOc1ccc(OCC)c(NS(=O)(=O)c2ccc(-c3coc(C)n3)cc2)c1,.,.,.,.,.,3%
Cc1ccnc(NC(=O)c2ccccc2NC(=O)c2ccccc2)c1,.,0%,-5%,-2%,.,?
COc1ccc(CCNC(=O)c2ccc3c(c2)nc2n3CCCCC2)cc1OC,.,.,.,.,.,-20%
Cc1cc(/C=C2\SC(=S)NC2=O)c(C)n1-c1ccccc1,.,0.63µM*,?,1µM*,.,0.54µM*
Cc1ccc(-c2csc3nc(C)n(N)c(=O)c23)o1,-7%,?,16µM*,?,4%,?
COc1cccc(NC(=O)COc2ccc(C)cc2)c1,-21%,12%,?,-2%,-51%,12µM*
N#Cc1ccccc1NC(=O)CSc1nnc(N)s1,.,.,.,.,9%,-5%
COc1ccccc1Cn1c(C(C)C)nc2ccccc21,.,-8%,-11%,-3%,.,2%
C=CCn1c(C)cc(C(=O)COC(=O)c2ccc3c(c2)NC(=O)CS3)c1C,-1%,2%,0%,5%,21%,17µM*
COCCNC(=O)COC(=O)c1cc(-c2ccc(OC)cc2)nc2ccccc12,-6%,14%,2%,13%,?,11µM*
Cc1cc(NCCCn2ccnc2)n2nc(C)c(-c3ccccc3)c2n1,-1%,?,16%,29%,9%,9.5µM*
Cc1ccc(N=Cc2c(O)c3ccccc3oc2=O)c(C)c1,.,1%,4%,-3%,.,0.21µM*
Cc1ccc2nc(-c3ccc(NC(=S)NC(=O)CC(C)C)cc3)sc2c1,13%,1.1µM*,9.2µM*,0.56µM*,31%,24µM*
CCOc1ccc(C(=O)NCCCCNC(=O)c2ccc(OCC)cc2)cc1,.,?,?,3.5µM*,.,?

# Assay outcomes: PubChem BioAssay, National Center for Advancing Translational Sciences (NCATS)
